Source: PubChem BioAssay (NCATS)
Records with an inconclusive call do not appear. Where a call stands in place of a potency, no number is given. Active and inactive are the calls of the source. The call rests on the fitted dose curve; in most records, active means well fitted curve in the direction sought with a large enough effect; inconclusive means small, poorly fitted or top-dose-only effect, or another doubt; inactive means no such curve, though single readings can be large; an effect the other way counts as inactive or inconclusive.

Assays:
[1] = tested on: Zika virus NS2B-NS3 protease (unlinked); test: Optimization of GU AMC qHTS for Zika virus inhibitors: Unlinked NS2B-NS3 protease assay (AID 1347151); further: nearly all actives have a fitted effect of over 80% in size; further: potency means the concentration at half of the fitted maximal effect
Procedure, shortened: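 Percent inhibition is derived from the 15-min change in AMC fluorescence, normalized against no-inhibitor and no-enzyme controls, then fitted to a 4-parameter Hill curve. Aprotinin was the intraplate control.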

[2] = tested on: Zika virus NS2B-NS3 protease; test: Primary screen GU AMC qHTS for Zika virus inhibitors (AID 1347154); further: nearly all actives have a fitted effect of over 70% in size
Procedure, shortened: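 Fluorogenic AMC-substrate cleavage by noncovalent NS2B-NS3 protease complex (25 nM, pH 8.0 Tris buffer with Tween 20) followed for 15 minutes at room temperature (~20% conversion). Percent inhibition from ex340/em450 signal change, fitted by 4-parameter Hill equation.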

[3] = qHTS to identify inhibitors of the type 1 interferon - major histocompatibility complex class I in skeletal muscle: primary screen against the NCATS Pharmaceutical Collection (AID 1347407);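 further: luminescence of HiBiT knocked into endogenous HLA-B as interferon-induced MHC class I level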
Procedure, shortened: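 Cells were seeded with 4 ng/ml IFN-beta, incubated 1 h, then dosed with compounds over eight 1:5 steps up to 46 uM final. After 24 h at 37 C, HiBiT lytic reagent was added and luminescence read after 10 min lysis in the dark.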

[4] = qHTS for inhibitors of adenylyl cyclases using a fission yeast platform: a pilot screen against the NCATS LOPAC library (AID 1347410)
Procedure, shortened: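 Growth medium went into the plates first, then compounds were pinned (final up to 57 µM), then CHP2027 yeast were added. Plates were incubated overnight (18 h) at 30C in the dark, and GFP was measured by laser scanning cytometry.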

[5] = target: Protein phosphatase 1D (Homo sapiens) (UniProt O15297); test: RapidFire Mass Spectrometry qHTS Assay for Modulators of WT P53-Induced Phosphatase 1 (WIP1) (AID 1347424);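 further: amount of dephosphorylated VEPPL-S-QETFS peptide product formed by WIP1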; further: potency means the concentration at half of the fitted maximal effect
Procedure, shortened: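 RapidFire mass spectrometry measured dephosphorylated peptide after 5 min room-temperature reaction of 2 uM VEPPL-pS-QETFS with 10 nM WIP1 (50 mM Tris-HCl pH 7.5, 30 mM MgCl2, 0.1 mM EGTA, BSA), following 1 hr compound preincubation; 1 uM isotope-labelled product standard.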

[6] = Validation qHTS assay for inhibitors of Activation Induced Cytidine Deaminase (AID): UDG Counterscreen signal (AID 1347427)
Procedure, shortened: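 Fluorescence at 560 nm excitation, 665 nm emission reports UDG signal after 250 mM NaOH (2x) addition and 30 min. Enzymes (AID 1 uM, UDG 2 U/mL, at 4/3x) preincubated 10 min with compound, then 4 h with 4x 250 nM DJC20/DJC23 substrate at room temperature.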

[7] = target: Single-stranded DNA cytosine deaminase (Homo sapiens) (UniProt Q9GZX7); test: Validation qHTS assay for inhibitors of Activation Induced Cytidine Deaminase (AID): AID signal (AID 1347429)
Procedure, shortened: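 Compounds (up to 114 uM final) are tested against AID plus UDG using DJC20/DJC23 FRET substrate. Reactions incubate 4 hr at room temperature, receive NaOH for 30 min, and are read at Ex 540/Em 590 nm.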

[8] = target: Lysine-specific demethylase 5B (Homo sapiens) (UniProt Q9UGL1); test: Optimization screen for KDM5B Histone Demethylases FDH coupled qHTS against the LOPAC library (AID 1347166)
Procedure, shortened: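 KDM5BDeltaAP (200nM final) in 50mM HEPES pH 7.5, 0.01% Tween-20 was preincubated with compound for 10 min at room temperature. A substrate mix of 12.5uM H3K4Me3, 25uM a-ketoglutarate, ascorbate, Fe2+, NAD+ and formaldehyde dehydrogenase was then added. NADH fluorescence (340/450 nm) was read initially and after 30 min.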

[9] = qHTS to identify inhibitors of the type 1 interferon - major histocompatibility complex class I in skeletal muscle: primary screen against the NCATS LOPAC collection (AID 1347405);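 further: human myoblasts with HiBiT tag on endogenous HLA-B stimulated by IFN-beta; lytic HiBiT luminescence reporting HLA-B protein level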; further: potency means the concentration at half of the fitted maximal effect
Procedure, shortened: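 IFN-beta-stimulated (4 ng/ml) HLA-B HiBiT knock-in myoblasts, compound-treated 24 hrs up to 46 uM final; signal via LgBiT complementation and furimazine luminescence.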

[10] = target: Protein phosphatase 1D (Homo sapiens) (UniProt O15297); test: Rhodamine-PBP qHTS Assay for Modulators of WT P53-Induced Phosphatase 1 (WIP1) (AID 1347425)
Procedure, shortened: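 Read-out: Rhodamine-PBP fluorescence (ex 525/em 598 nm) for released Pi, read each minute for 11 min after adding 10 uM VEPPL-pS-QETFS; signal taken as f1 minus pre-substrate f0. Enzyme 5 nM WIP1 with 1 hr room-temperature compound preincubation.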

[11] = tested on: Zika virus NS2B-NS3 protease (linked construct); test: Confirmatory screen NINDS AMC qHTS for Zika virus inhibitors (AID 1347152);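 further: AMC fluorescence gain from cleaved Bz-Nle-KRR-AMC substrate over 15 min; top concentration of the series differs between compounds; nearly all actives have a fitted effect of over 70% in size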
Procedure, shortened: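 In this dose-response qHTS, AMC release from 10 microM Bz-Nle-KRR-AMC by 1 nM linked protease is measured over 15 minutes (about 20% conversion) at pH 8.0. Percent inhibition is fitted to a 4-parameter Hill curve.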

[12] = tested on: Zika virus NS2B-NS3 protease (unlinked complex); test: Confirmatory screen GU AMC qHTS for Zika virus inhibitors (AID 1347153); further: nearly all actives have a fitted effect of over 70% in size
Procedure, shortened: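 Noncovalent NS2B hydrophilic domain/NS3 protease complex (25 nM) in 10 mM Tris-HCl pH 8.0, 0.01% Tween 20 was preincubated 15 min at room temperature with compounds. Then 10 µM AMC substrate (Km 18.3 µM) was added; fluorescence was read over 15 min and fitted to a 4-parameter Hill equation.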

[13] = Confirmatory screen NINDS Rhodamine qHTS for Zika virus inhibitors (AID 1347161);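 further: purified Zika NS2B-NS3 protease with linked NS2B cofactor domain and Rhodamine110 peptide substrate; series mostly up to about 110 µM; nearly all actives have a fitted effect of over 60% in size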
Procedure, shortened: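 Aprotinin served as in-plate control. Conditions: 25 nM linked NS2B-NS3, pH 8.0 Tris buffer, titrated compounds, 15 min preincubation and 15 min reaction with 1.5 microM Rhod110 substrate at room temperature.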

[14] = Vero cells viability qHTS for Zika virus inhibitors (AID 1347167)
Procedure, shortened: (§1)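 Luminescent ATP readout (CellTiter Glo) after 30 min at 37 degrees C gives viability; cells in DMEM + 4% FBS were treated 24 to 48 hours with compound, following overnight attachment.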

[15] = HepG2 cells viability qHTS for Zika virus inhibitors (AID 1347168)
Procedure, shortened: as §1

[16] = qHTS to identify inhibitors of the type 1 interferon - major histocompatibility complex class I in skeletal muscle: primary screen against the NCATS Mechanism Interrogation Plate v5.0 (MIPE) Libary (AID 1347411); further: nearly all actives have a fitted effect of over 65% in size
Procedure, shortened: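 IFN-beta-driven (4 ng/ml) HLA-B-HiBit expression in CRISPR-tagged C25cl48 myoblasts; compounds 11-pt, 1:3, max 46 uM, 24 hr exposure; lytic NanoLuc complementation luminescence.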

Single-stranded DNA cytosine deaminase (Homo sapiens), sequence (Q9GZX7 whole entry, looked up): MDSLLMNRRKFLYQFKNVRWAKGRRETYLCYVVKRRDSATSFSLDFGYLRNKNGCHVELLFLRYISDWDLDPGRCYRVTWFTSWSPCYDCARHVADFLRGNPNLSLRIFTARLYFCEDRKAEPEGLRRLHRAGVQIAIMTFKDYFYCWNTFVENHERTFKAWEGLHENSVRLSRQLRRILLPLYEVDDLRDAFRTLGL
Lysine-specific demethylase 5B (Homo sapiens), sequence (Q9UGL1 whole entry, looked up): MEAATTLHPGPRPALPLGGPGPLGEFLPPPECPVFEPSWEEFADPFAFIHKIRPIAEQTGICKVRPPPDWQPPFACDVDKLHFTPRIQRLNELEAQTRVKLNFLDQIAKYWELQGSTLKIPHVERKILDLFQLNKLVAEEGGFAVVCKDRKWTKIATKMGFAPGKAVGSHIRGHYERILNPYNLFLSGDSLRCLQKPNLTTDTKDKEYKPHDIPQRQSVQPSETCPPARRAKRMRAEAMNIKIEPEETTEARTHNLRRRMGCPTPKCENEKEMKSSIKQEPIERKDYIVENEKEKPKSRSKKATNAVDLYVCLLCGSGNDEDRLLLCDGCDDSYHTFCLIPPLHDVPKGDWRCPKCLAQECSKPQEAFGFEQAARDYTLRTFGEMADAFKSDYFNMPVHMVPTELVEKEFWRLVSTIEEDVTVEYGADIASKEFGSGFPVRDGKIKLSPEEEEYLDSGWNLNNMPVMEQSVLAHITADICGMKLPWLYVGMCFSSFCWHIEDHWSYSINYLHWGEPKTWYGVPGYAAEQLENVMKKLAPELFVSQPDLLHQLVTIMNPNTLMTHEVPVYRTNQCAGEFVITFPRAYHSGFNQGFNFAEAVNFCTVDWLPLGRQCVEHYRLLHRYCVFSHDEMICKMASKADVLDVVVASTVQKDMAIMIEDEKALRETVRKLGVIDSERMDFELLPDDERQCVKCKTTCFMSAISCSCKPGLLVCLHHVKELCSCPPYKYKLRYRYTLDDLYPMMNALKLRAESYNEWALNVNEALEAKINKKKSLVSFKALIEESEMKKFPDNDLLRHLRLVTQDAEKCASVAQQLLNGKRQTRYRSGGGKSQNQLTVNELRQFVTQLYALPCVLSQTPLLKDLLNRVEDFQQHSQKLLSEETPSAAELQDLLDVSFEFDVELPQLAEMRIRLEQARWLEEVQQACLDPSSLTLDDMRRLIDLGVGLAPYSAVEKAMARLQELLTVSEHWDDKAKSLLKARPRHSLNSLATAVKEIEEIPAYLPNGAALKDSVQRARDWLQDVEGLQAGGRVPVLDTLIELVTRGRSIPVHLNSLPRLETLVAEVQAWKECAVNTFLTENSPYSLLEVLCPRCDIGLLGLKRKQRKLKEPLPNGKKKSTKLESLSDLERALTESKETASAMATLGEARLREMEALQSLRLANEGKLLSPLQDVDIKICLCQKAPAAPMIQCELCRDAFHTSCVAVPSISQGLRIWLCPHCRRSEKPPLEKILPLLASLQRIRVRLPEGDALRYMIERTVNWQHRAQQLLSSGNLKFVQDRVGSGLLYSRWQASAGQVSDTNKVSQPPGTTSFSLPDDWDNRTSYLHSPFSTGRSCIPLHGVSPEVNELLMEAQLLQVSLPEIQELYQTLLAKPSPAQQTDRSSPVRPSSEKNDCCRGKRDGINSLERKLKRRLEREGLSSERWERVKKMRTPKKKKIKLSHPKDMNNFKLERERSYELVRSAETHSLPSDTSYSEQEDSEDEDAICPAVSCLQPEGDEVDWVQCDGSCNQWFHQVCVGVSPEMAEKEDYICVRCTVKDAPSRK
Protein phosphatase 1D (Homo sapiens), sequence (O15297 whole entry, looked up): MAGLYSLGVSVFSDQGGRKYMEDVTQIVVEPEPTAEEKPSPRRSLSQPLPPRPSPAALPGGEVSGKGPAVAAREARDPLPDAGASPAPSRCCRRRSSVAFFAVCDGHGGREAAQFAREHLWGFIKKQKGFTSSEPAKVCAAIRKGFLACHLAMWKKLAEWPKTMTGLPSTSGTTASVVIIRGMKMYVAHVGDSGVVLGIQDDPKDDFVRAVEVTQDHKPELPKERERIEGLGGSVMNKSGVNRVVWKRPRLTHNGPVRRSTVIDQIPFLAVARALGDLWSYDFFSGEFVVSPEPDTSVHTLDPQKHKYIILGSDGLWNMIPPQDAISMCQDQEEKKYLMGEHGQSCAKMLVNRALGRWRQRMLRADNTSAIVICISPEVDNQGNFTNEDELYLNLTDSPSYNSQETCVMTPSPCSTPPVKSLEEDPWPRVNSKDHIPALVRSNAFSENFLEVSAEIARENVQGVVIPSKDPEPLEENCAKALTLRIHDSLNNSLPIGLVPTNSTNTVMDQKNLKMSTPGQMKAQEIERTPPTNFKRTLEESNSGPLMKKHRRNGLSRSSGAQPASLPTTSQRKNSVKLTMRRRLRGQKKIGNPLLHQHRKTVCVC

Row | SMILES | Potency [1] | outcome [2] | Potency [3] | outcome [4] | Potency [5] | outcome [6] | Potency [7] | Potency [8] | Potency [9] | outcome [10] | outcome [11] | outcome [12] | Potency [13] | outcome [14] | outcome [15] | Potency [16]
1 | COC(=O)C1=C(C)NC(C)=C(C(=O)OCCN(C)Cc2ccccc2)C1c1cccc([N+](=O)[O-])c1 (stereo not drawn) | inactive | inactive | inactive | inactive | inactive | inactive | inactive |  |  |  |  |  |  |  |  | 
2 | CN1C[C@H](C(=O)N[C@]2(C)O[C@@]3(O)[C@@H]4CCCN4C(=O)[C@H](Cc4ccccc4)N3C2=O)C[C@@H]2c3cccc4[nH]cc(c34)C[C@H]21 |  | inactive | inactive | inactive | inactive | inactive | inactive | inactive | inactive | inactive |  |  |  |  |  | 
3 | Cc1nc2sccn2c(=O)c1CCN1CCC(=C(c2ccc(F)cc2)c2ccc(F)cc2)CC1 |  | inactive | inactive | inactive | inactive | inactive | inactive |  | inactive | inactive | inactive | inactive | inactive | inactive | inactive | 
4 | CSc1ccc(C(=O)c2[nH]c(=O)[nH]c2C)cc1 | inactive |  | inactive | inactive | inactive | inactive | inactive | inactive | inactive | inactive |  |  |  |  |  | 
5 | CC(C)(Oc1ccc(CCNC(=O)c2ccc(Cl)cc2)cc1)C(=O)O | inactive | inactive |  | inactive | inactive | inactive | inactive | inactive |  | inactive |  |  |  |  |  | 
6 | Cc1nnc(SCC2=C(C(=O)O)N3C(=O)[C@@H](NC(=O)Cn4cnnn4)[C@H]3SC2)s1 | inactive | inactive |  | inactive | inactive |  |  | inactive |  | inactive |  |  |  |  |  | 
7 | CN(C)C/C=C(/c1ccc(Br)cc1)c1cccnc1 |  | inactive | inactive | inactive | inactive | inactive | inactive | inactive | inactive | inactive |  |  |  |  |  | 
8 | COc1ccc([C@@H]2Sc3ccccc3N(CCN(C)C)C(=O)[C@@H]2OC(C)=O)cc1 |  | inactive | inactive | inactive | inactive | inactive | inactive | inactive | inactive | inactive |  |  |  |  |  | inactive
9 | O=C(CCNNC(=O)c1ccncc1)NCc1ccccc1 | inactive | inactive | inactive | inactive | inactive | inactive | inactive |  | inactive | inactive |  |  |  |  |  | 
10 | CCn1nc(C(=O)O)c(=O)c2cc3c(cc21)OCO3 |  | inactive | inactive | inactive | inactive | inactive | inactive | inactive | inactive | inactive |  |  |  |  |  | 
11 | Nc1ncn([C@@H]2O[C@H](CO)[C@@H](O)[C@H]2O)c(=O)n1 |  | inactive | inactive | inactive | inactive | inactive | inactive | inactive | 8.91 µM (active) | inactive |  |  |  |  |  | 
12 | C[N+](C)(C)CCOC(N)=O |  | inactive | inactive | inactive | inactive | inactive | inactive | inactive | inactive | inactive |  |  |  |  |  | 
13 | CCn1cc(C(=O)O)c(=O)c2cc3c(cc21)OCO3 | 23.8 µM (active) | inactive | inactive | inactive | inactive | inactive | inactive |  | inactive | inactive |  |  |  |  |  | 
14 | CC(C)COCC(CN(Cc1ccccc1)c1ccccc1)N1CCCC1 (stereo not drawn) |  | inactive | inactive | inactive | inactive | inactive | inactive |  | inactive | inactive |  |  |  |  |  | 
15 | CC1=C(C)C(=O)C(CCCCC#CCCCC#CCO)=C(C)C1=O |  | inactive | inactive | inactive | inactive | inactive | inactive |  | inactive | inactive |  |  |  |  |  | 
16 | COc1cc2c(cc1OC)-c1cc(=Nc3c(C)cc(C)cc3C)n(C)c(=O)n1CC2 |  | inactive |  | inactive | inactive | inactive | inactive | inactive |  |  |  |  |  |  |  | 
17 | CCCCOCCOCCOCc1cc2c(cc1CCC)OCO2 |  | inactive | inactive |  | inactive |  |  |  |  | inactive |  |  |  |  |  | 
18 | COCCCC/C(=N\OCCN)c1ccc(C(F)(F)F)cc1 |  | inactive |  | inactive | inactive | inactive | inactive | inactive | inactive |  |  |  |  |  |  | 
19 | COC(=O)C1=C(C)NC(C)=C(C(=O)OC(C)(C)CN(C)CCC(c2ccccc2)c2ccccc2)C1c1cccc([N+](=O)[O-])c1 (stereo not drawn) |  |  |  | inactive | inactive | inactive | inactive | inactive |  | inactive |  |  |  |  |  | 
20 | C[C@]12CCC(=O)C=C1CC[C@@H]1[C@@H]2C(=O)C[C@@]2(C)[C@H]1CC[C@]2(O)C(=O)CO |  | inactive | inactive | inactive | inactive | inactive | inactive | inactive | inactive |  |  |  |  |  |  | 
21 | NC(=Nc1ccccc1)Nc1ccccc1 |  | inactive | inactive |  | inactive |  |  |  |  | inactive |  |  |  |  |  | 
22 | CN(C)C(=O)Oc1ccc[n+](C)c1 |  | inactive | inactive | inactive | inactive | inactive | inactive | inactive | inactive | inactive |  |  |  |  |  | 
23 | NC1=NCC2c3ccccc3Cc3ccccc3N12 (stereo not drawn) |  | inactive | inactive | inactive | inactive | inactive | inactive | inactive | inactive |  |  |  |  |  |  | 
24 | CCc1c(C)[nH]c2c1C(=O)C(CN1CCOCC1)CC2 (stereo not drawn) |  | inactive | inactive | inactive | inactive | inactive | inactive | inactive | inactive |  |  |  |  |  |  | 
25 | Cc1ccc(Cl)c(Nc2ccccc2C(=O)O)c1Cl |  | inactive | inactive | inactive | 17.8 µM (active) | inactive | inactive | inactive | inactive |  |  |  |  |  |  | 
26 | Cc1nc2ccccn2c(=O)c1CCN1CCC(C(=O)c2ccc(F)cc2)CC1 |  | inactive | inactive | inactive | inactive | inactive | inactive |  | inactive | inactive |  |  |  |  |  | 
